Screens: PubChem, National Center for Advancing Translational Sciences (NCATS)
EPAC1 antag: qHTS for Antagonist of cAMP-regulated guanine nucleotide exchange factor 3 (EPAC1): primary screen; Rap guanine nucleotide exchange factor 3 (Homo sapiens), O95398; EPAC1 GEF assay, Rap1b-BODIPY-GDP exchange fluorescence; Potency, µM (titrated, usually from 115 µM), actives largely listed as inhibitors; 360,000 compounds, 0.14% hits; AID 720709, 2013; also: nearly all actives have a fitted effect of over 50% in size
Target sequence (O95398 whole entry, looked up): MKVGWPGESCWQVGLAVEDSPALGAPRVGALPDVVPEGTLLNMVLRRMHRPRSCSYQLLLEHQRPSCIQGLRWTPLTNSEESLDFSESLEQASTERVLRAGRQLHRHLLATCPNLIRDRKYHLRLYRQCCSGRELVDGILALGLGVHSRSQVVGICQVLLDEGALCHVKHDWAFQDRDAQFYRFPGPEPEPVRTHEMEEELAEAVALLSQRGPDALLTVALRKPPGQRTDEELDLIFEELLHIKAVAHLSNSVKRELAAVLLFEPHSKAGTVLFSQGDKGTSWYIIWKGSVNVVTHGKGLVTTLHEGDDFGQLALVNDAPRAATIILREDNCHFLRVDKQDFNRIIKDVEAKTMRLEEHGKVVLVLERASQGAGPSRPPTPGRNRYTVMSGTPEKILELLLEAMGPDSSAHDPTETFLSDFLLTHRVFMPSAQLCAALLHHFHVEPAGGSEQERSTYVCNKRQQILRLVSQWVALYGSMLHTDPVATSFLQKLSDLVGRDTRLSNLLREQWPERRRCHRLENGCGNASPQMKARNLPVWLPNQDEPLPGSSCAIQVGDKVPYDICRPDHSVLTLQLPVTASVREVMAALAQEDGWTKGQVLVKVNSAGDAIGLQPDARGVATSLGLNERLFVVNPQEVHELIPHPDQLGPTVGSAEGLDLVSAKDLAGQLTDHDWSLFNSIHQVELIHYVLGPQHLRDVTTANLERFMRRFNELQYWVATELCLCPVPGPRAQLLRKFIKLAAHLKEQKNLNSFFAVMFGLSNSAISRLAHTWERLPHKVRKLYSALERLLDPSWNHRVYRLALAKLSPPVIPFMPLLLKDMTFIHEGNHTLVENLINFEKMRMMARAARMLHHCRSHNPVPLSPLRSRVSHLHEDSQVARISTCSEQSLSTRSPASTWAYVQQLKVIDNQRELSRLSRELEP
EPAC2 antag: qHTS for Antagonist of cAMP-regulated guanine nucleotide exchange factor 2 (EPAC2): primary screen. 360,000 compounds, 0.18% hits. Potency, µM (titrated, usually from 114 µM), usual class: inhibitors. Rap guanine nucleotide exchange factor 4 (Homo sapiens), Q8WZA2. EPAC2 GEF exchange of Rap1B-BODIPY-GDP, fluorescence. AID 720708, 2013; also: nearly all actives have a fitted effect of over 45% in size
EPAC1 ag: qHTS for Agonist of cAMP-regulated guanine nucleotide exchange factor 3 (EPAC1): primary screen; Rap guanine nucleotide exchange factor 3 (Homo sapiens), O95398; EPAC1 agonist qHTS, biochemical assay; response scale: 100% = response to 6.5 mM cAMP; Potency, µM (highest dose often 154 µM), most hits filed as activators; 360,000 compounds, 0.073% hits; AID 720707, 2013; also: nearly all actives have a fitted effect of over 60% in size
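EPAC1 100 nM, Rap1B–BODIPY-GDP 250 nM, unlabeled GDP 50 uM; compound titration; 5 min RT; kinetic read ex480/em540 at 5-min intervals ×30 min; data normalized to 6.5 mM cAMP agonist control.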
USP1-UAF1 inh: Inhibitors of USP1/UAF1: Primary Screen; AID 743255, 2014; recombinant USP1/UAF1, Ub-Rhodamine cleavage fluorescence; 390,000 compounds, 0.23% hits; Potency, µM (highest dose often 57.1 µM), most hits filed as inhibitors; also: nearly all actives have a fitted effect of over 60% in size
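Step one: compound is pinned into 1nM USP1/UAF1 in HEPES pH 7.8 buffer with TCEP. Step two: 15 min room-temperature incubation. Step three: Ub-Rho (150nM final) starts cleavage, tracked by fluorescence over six one-minute reads.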
EPAC2 agonist: qHTS for Agonist of cAMP-regulated guanine nucleotide exchange factor 4 (EPAC2): primary screen; AID 720711, 2013; 360,000 compounds, 0.079% hits; Potency, µM (top dose mostly 154 µM), most hits filed as activators; EPAC2 activation, biochemical qHTS; response scale: 100% = 6.5 mM cAMP response; Rap guanine nucleotide exchange factor 4 (Homo sapiens), Q8WZA2; also: nearly all actives have a fitted effect of over 50% in size
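Compounds were added across a concentration range to EPAC2 (100 nM), RAP1B-BODIPY-GDP (250 nM) and GDP (50 uM). After 5 min at room temperature, fluorescence was recorded at 5-min intervals for 30 min.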
Numbers stand for hits; - = inactive; ? = inconclusive; . = no result shown. Most compounds without a hit are left out; they make up all but 0.45% or so of the library. Calls follow the shape of the dose curve; as a rule, active = well fitted curve in the direction sought with a large enough effect; inconclusive = small, poorly fitted or top-dose-only effect, or another doubt; inactive = no such curve, though single readings can be large; an effect the other way counts as inactive or inconclusive.

SMILES	EPAC1 antag	EPAC2 antag	EPAC1 ag	USP1-UAF1 inh	EPAC2 agonist
O=c1[nH]ncc2c3ccccc3n(Cc3cccc(Cl)c3)c12	-	-	79µM	?	?
O=S(=O)(Nc1cc2nc3ccccc3nc2n1Cc1ccccc1)c1ccc(Cl)cc1	?	?	-	25µM	-
Cc1ccc(S(=O)(=O)NN2C(=O)/C(=C/c3cccc(F)c3)SC2=S)cc1	?	32µM	-	-	-
COc1cccc(CNS(=O)(=O)c2cc3[nH]c(=O)c(=O)[nH]c3cc2C)c1	.	.	.	-	.
CCCN1C(=O)c2ccccc2NC1c1ccc(OC)c(CSc2ccccn2)c1 (configuration not stated)	?	14µM	-	-	-
Nc1cccc2c(O)cc(S(=O)(=O)O)cc12	-	-	?	25.1µM	?
Nc1c(C(=O)NCC2CCCO2)c2nc3ccccc3nc2n1/N=C/c1ccncc1 (configuration not stated)	-	-	-	-	-
O=C(/C=C/c1ccc([N+](=O)[O-])cc1)Nc1cccc(C(=O)Nc2ccccc2C(=O)O)c1	28.2µM	-	-	?	-
CCN(CC)c1ccc2cc(S(=O)(=O)c3ccc(Cl)cc3)c(=O)oc2c1	-	-	89µM	-	-
COc1cccc2cc(C(C)N(CCCN3CCOCC3)C(=S)Nc3cccc(C)c3)oc12 (configuration not stated)	56.2µM	-	-	-	-
CCCCCC(=O)Cc1cc(O)cc2c1C(=O)Oc1cc(O)c(C(=O)O)c(CCCCC)c1O2	40µM	16µM	-	?	-
CCOC(=O)c1ccc(NC(=O)CCCc2nc(-c3ccccc3Cl)no2)cc1	.	.	.	-	.
COc1cccc(CNC(=O)CSc2ncc(S(=O)(=O)c3ccc(C)c(Cl)c3)c(=O)[nH]2)c1	.	.	.	-	.
COc1cccc(Cn2c(=O)sc3ccccc3c2=O)c1	-	-	-	-	-
CN(Cc1ccco1)c1ncnc2ccc(-c3ccc4c(c3)OCO4)cc12	-	?	-	.	-
Cc1cc(C)cc(NC(=O)Cn2c(=O)n(C(C)C)c(=O)c3oc4ccccc4c32)c1	.	.	.	-	.
N#Cc1c(-c2ccccc2)nc(SCC(=O)Nc2ccc(OC(F)(F)Cl)cc2)[nH]c1=O	?	35µM	-	?	-
Cc1ccc(S(=O)(=O)NC(=O)Nc2ccc(N(C)C)cc2)cc1	-	-	-	18µM	-
Cc1nc(S/C(=C/c2ccc(-c3cc(Cl)ccc3C)o2)C(=O)O)n[nH]1	-	?	-	-	-
O=C(CCCN1C(=O)/C(=C/c2cccs2)SC1=S)Nc1ccccn1	-	-	-	-	-
CCOc1ccc2nc3cc(N=Nc4ccc(N)nc4N)ccc3c(N)c2c1	-	?	-	15.8µM	-
COC(=O)c1ccc(-c2ccc(C(c3c(C)[nH][nH]c3=O)c3c(C)[nH][nH]c3=O)o2)cc1	-	-	-	28µM	-
O=C1C(=C(I)I)c2ccccc2-c2ccccc21	25.1µM	?	-	28.2µM	?
CCCSCCCNC(=O)C1CCN(c2nc3ccccc3nc2C(F)(F)F)CC1	.	.	.	-	.
CCN=c1scc(C)n1/N=C/c1ccc(O)c(O)c1O	44.7µM	-	-	-	-
SMILES	EPAC1 antag	EPAC2 antag	EPAC1 ag	USP1-UAF1 inh	EPAC2 agonist
Cc1[nH][nH]c(=O)c1C(c1c(C)[nH][nH]c1=O)c1cn(Cc2ccc(F)cc2)c2ccccc12	-	-	-	?	-
CCCc1[nH]c2ccc(C(=O)OC)cc2c1CCC	-	28µM	-	-	-
O=C(Nc1ccccc1)c1ccc2nc(-c3ccco3)c(-c3ccco3)nc2c1	?	-	-	-	-
CN(CCO)c1ccc(C=NNc2ccc([N+](=O)[O-])cc2S(=O)(=O)Nc2ccccc2C(=O)O)cc1	50µM	?	-	-	-
CCN1CCc2c(sc(NC(=O)c3ccc(S(=O)(=O)N(CC)c4ccccc4)cc3)c2C(N)=O)C1	?	-	-	28µM	-
COc1cccc(-n2cnc3scc(-c4cccs4)c3c2=O)c1	-	-	-	-	-
